Assay results from the OligoGym collection.

target: CCDC56; experiment: pooled miR-30 sensor sort-seq; sequence = guide strand; details: shRNA
Further: reference of the scale not given here.

Q: TTGCCAGAGCTCGGGCTCGGGC was tested. Which sensor-assay potency score (higher = more potent) did it give?
A: -1.79

Q: With TCGAGTAGAAGGTGTAACCATA as the sequence, how does the sensor-assay potency score (higher = more potent) read?
A: -1.07

Q: With TTGCTCGGGTGTCAGCTTCTCC as the sequence, how does the sensor-assay potency score (higher = more potent) read?
A: -1.07

Q: For TCGGGTGTCAGCTTCTCCCGAG, which sensor-assay potency score (higher = more potent) is on record?
A: -0.206

Q: Which sensor-assay potency score (higher = more potent) does the source give for TAGAATCCAGAGGGTCACCAGC here?
A: -1.25

Q: TGGGAAATCGAGTAGAAGGTGT was tested. Which sensor-assay potency score (higher = more potent) did it give?
A: 0.0738

Q: For TCATCTAGGAAACGCTCCTGGG, which sensor-assay potency score (higher = more potent) is on record?
A: -1.24

Q: TAGCTCATCTAGGAAACGCTCC was tested. Which sensor-assay potency score (higher = more potent) did it give?
A: -0.33

Q: TAAATAGCCAACACCAGGGCCC was tested. Which sensor-assay potency score (higher = more potent) did it give?
A: 0.333

Q: ATCTAGGAAACGCTCCTGGGAA was tested. Which sensor-assay potency score (higher = more potent) did it give?
A: -1.12

target: CCDC72; experiment: as above; details: shRNA

Q: TTTGTTTCTGCTTGAAAGCCTT was tested. Which sensor-assay potency score (higher = more potent) did it give?
A: -0.585

Q: How did the sensor-assay potency score (higher = more potent) turn out when TTCCTCGTCCATCTCCTTGGCC was run?
A: -0.547

Q: For TTGTTTCTGCTTGAAAGCCTTA, which sensor-assay potency score (higher = more potent) is on record?
A: -0.0976

Q: TTAAATGTACAACAGCTCCAAG was tested. Which sensor-assay potency score (higher = more potent) did it give?
A: -1.04

Q: How did the sensor-assay potency score (higher = more potent) turn out when TCTGCTTGAAAGCCTTATCTTC was run?
A: -0.819

Q: TCTTCCTCGTCCATCTCCTTGG was tested. Which sensor-assay potency score (higher = more potent) did it give?
A: -0.456

Q: For ATCTTCCTCGTCCATCTCCTTG, which sensor-assay potency score (higher = more potent) is on record?
A: -1.81

Q: How did the sensor-assay potency score (higher = more potent) turn out when TTATTCTTAAATGTACAACAGC was run?
A: -0.855

Q: Which sensor-assay potency score (higher = more potent) does the source give for TTCAGTGGCTTCTTCTTGCCAC here?
A: 0.0626

Q: With TTATCTTCCTCGTCCATCTCCT as the sequence, how does the sensor-assay potency score (higher = more potent) read?
A: 0.315

target: CCDC77; experiment: as above; details: shRNA

Q: How did the sensor-assay potency score (higher = more potent) turn out when TTGCAAAATACCTTCTTCCTAA was run?
A: -0.254

Q: TTTTTCTCTTGTACTAACTTAT was tested. Which sensor-assay potency score (higher = more potent) did it give?
A: -0.944

Q: For TATGCTGTCCTTCACAAGCTTC, which sensor-assay potency score (higher = more potent) is on record?
A: -1.33

Q: For TTTGGTGCTCTCATAGAGCAGT, which sensor-assay potency score (higher = more potent) is on record?
A: -0.0472

Q: With TTTCTTCTTACACTGCACCCTA as the sequence, how does the sensor-assay potency score (higher = more potent) read?
A: -0.0389

Q: How did the sensor-assay potency score (higher = more potent) turn out when TTTCTTGTCTTCTAGCTCCCTG was run?
A: -0.0804

Q: With TTAATATCTGTCTTAAAGCCTT as the sequence, how does the sensor-assay potency score (higher = more potent) read?
A: -0.792

Q: With TAATATATTCACTTTGAGCATG as the sequence, how does the sensor-assay potency score (higher = more potent) read?
A: -0.91

Q: For TTCTTGTCTTCTAGCTCCCTGA, which sensor-assay potency score (higher = more potent) is on record?
A: -1.06

Q: How did the sensor-assay potency score (higher = more potent) turn out when TTTCGTTTGAGTCTCTAGCGCC was run?
A: -0.231

Q: TAGCTCTTTGATTTTGTTCTGA was tested. Which sensor-assay potency score (higher = more potent) did it give?
A: 0.252

Q: How did the sensor-assay potency score (higher = more potent) turn out when TTATCTTTTTCAAGCATCCATG was run?
A: -1.19

target: CCL13; experiment: as above; details: shRNA

Q: How did the sensor-assay potency score (higher = more potent) turn out when TGAAGCAGCAAGTAGATGGGAC was run?
A: -0.203

Q: With ATCTTCTTACTGCTAAATGTGA as the sequence, how does the sensor-assay potency score (higher = more potent) read?
A: -1.06

Q: Which sensor-assay potency score (higher = more potent) does the source give for TATAATTCTGGACCCACTTCTC here?
A: -0.771

Q: Which sensor-assay potency score (higher = more potent) does the source give for TAAATGTGAAGCAGCAAGTAGA here?
A: -1.06

Q: AAGGAGATCTTCTTACTGCTAA was tested. Which sensor-assay potency score (higher = more potent) did it give?
A: -0.229

Q: For ATTCTGGACCCACTTCTCCTTT, which sensor-assay potency score (higher = more potent) is on record?
A: -1.22

Q: Which sensor-assay potency score (higher = more potent) does the source give for TGCAAGGAGATCTTCTTACTGC here?
A: -0.0125

Q: With TAACACATAGTACATTTTGAAT as the sequence, how does the sensor-assay potency score (higher = more potent) read?
A: -1.62
